Our source for the outcome, activation and Potency values is PubChem BioAssay (NCATS).

Assay [1] deals with D(1A) dopamine receptor (Homo sapiens) (UniProt P21728). As to the kind of experiment: HTS Assay for Allosteric Agonists of the Human D1 Dopamine Receptor: Primary Screen for Agonists (AID 488981). Further: 0% is about no effect. Put shortly:
(§1)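 Tetracycline-induced HEK293 T-REx cells force-coupled to calcium signalling were incubated overnight at 30 C and dye-loaded at room temperature. Calcium flux over 180 s after compound addition flagged agonists; a further 180 s read after EC20 dopamine flagged potentiators.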

Assay [2] has the same target. Kind of assay: HTS Assay for Allosteric Agonists of the Human D1 Dopamine Receptor: Primary Screen for Potentiators (AID 488982). Further: 0% is about no effect. Put shortly:
as §1

For assay [3], the target named is Thyrotropin-releasing hormone receptor (Homo sapiens) (UniProt P34981). Kind of assay: qHTS for Small Molecule Agonists and Allosteric Enhancers of Human TRH Receptor: Validation Screen for Agonists (AID 493127;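 active means calcium activation more than 3 SD above the typical response in the agonist read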;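 further: intracellular calcium rise by fluo-8 fluorescence before TRH EC20 addition; 0% is about no effect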). Particulars: TRH receptor agonist cell assay; at 2 µM; active compounds read high. Put shortly: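 Kinetic fluorescence assay of agonist-induced calcium release: overnight-plated TRHR cells, room-temperature fluo-8 loading, baseline then compound addition with per-second reads.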

A short description of assay [4]: qHTS for Inhibitors of Cell Surface uPA Generation: Validation Assay (AID 493164).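 Further: RAW 264.7 macrophage cells exposed to compound for 18 h; 0% is about no effect.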 Put shortly:
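Compounds are titrated over seven points (2.45 nM–38.3 uM final) onto pre-plated RAW 264.7 cells and incubated for 18 h. Retained intracellular ATP, measured with ATP-Lite, indicates blocked lethal factor entry.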
A general note: qHTS replaces the single test concentration by a dilution series.

The target in assay [5] is Galactokinase (Homo sapiens) (UniProt P51570). Kind of assay: qHTS Validation Assay for Inhibitors of Human Galactokinase (GALK) (AID 493189). Further: 0% is about no effect. In outline: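 Compounds were pin-transferred into ATP buffer, then GALK-galactose mix was added (final 5 nM enzyme, 100 uM galactose, 35 uM ATP). After 1 h at room temperature, remaining ATP was measured luminescently.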
Assay [6] can be described thus: Validation screen for small molecules that induce DNA re-replication in SW480 colon adenocarcinoma cells (AID 504364). Further: 0% is about no effect. Put shortly:
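Hoechst-stained SW480 nuclei, imaged at 405 nm excitation after 48 hr compound exposure, were counted for elevated DNA content as the re-replication signal.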

Assay [7] addresses Peptidyl-prolyl cis-trans isomerase NIMA-interacting 1 (Homo sapiens) (UniProt Q13526). As to the kind of experiment: qHTS Validation Assay to Find Inhibitors of Pin1 (AID 504536; active means well fitted inhibition curve with a large enough effect in the polarisation, with a control signal flat, not every such curve was filed as active; the % refers to the polarisation;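 further: 0% = full Pin1 enzyme wells and -100% = no-enzyme wells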). Put shortly:
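Fluorescence polarization competition: compounds (titration) displace HiFluor-488-labeled Pin1-1b peptide from Pin1 (0.3 uM final) in pH 7.5 HEPES buffer with DTT, 10 min at room temperature; %Activity normalized to no-enzyme wells, curves fitted.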

Assay [8] concerns the target Phosphoglycerate kinase, glycosomal (Trypanosoma brucei brucei) (UniProt P07378). As to the kind of experiment: qHTS Validation Assay to Find Inhibitors of Phosphoglycerate Kinase (AID 504547).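 Further: control wells lack PGK and mark full inhibition.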 In outline:
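In TEA buffer (100mM, pH 7.6) containing 5mM MgCl2 and 0.01% Tween-20, the GAPDH-coupled PGK reaction proceeded for 60 minutes at room temperature before a single luminescence reading using Kinase-Glo Plus.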

Assay [9] concerns the target Voltage-gated inwardly rectifying potassium channel KCNH2 (Homo sapiens) (UniProt Q12809). As to the kind of experiment: qHTS Assay for Small Molecule Inhibitors of the Human hERG Channel Activity (AID 588834).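 Further: U2OS cells transduced with hERG by BacMam; top concentration of the series differs between compounds; on the % scale 0 is the no-effect control and ±100 the full control effect; lower thallium flux fluorescence means stronger hERG block; nearly all actives have a fitted effect of over 50% in size.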 In outline: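 Cells were infected with hERG-BacMam virus for 4 hrs at room temperature, grown overnight, then seeded at 2000/well. After dye loading and roughly 10 min compound treatment, thallium influx was triggered and fluorescence recorded.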

For assay [10], the target named is Glutaminase kidney isoform, mitochondrial (Homo sapiens) (UniProt O94925). As to the kind of experiment: qHTS for Inhibitors of Glutaminase (GLS): LOPAC Validation (AID 624146). Further: potency means the concentration at half of the fitted maximal effect; nearly all actives have a fitted effect of over 60% in size. Put shortly: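 Assay buffer: 45 mM KH2PO4 pH 8.2, 0.02% Tween-20. hKGA acts on L-glutamine (1 mM solution added); product glutamate is reported by an oxidase/peroxidase Amplex Red coupling, with fluorescence taken at baseline and 30 min.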

Assay [11] in a line: qHTS of Trypanosoma Brucei Inhibitors: LOPAC Validation (AID 624147). Further: 0% is about no effect. Put shortly: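 Quantitative HTS: titrated library compounds versus trypanosomal pyruvate kinase in TEA buffer (pH 7.2) containing KCl, MgCl2, BSA and Tween-20. Reactions were initiated with ADP, 130 uM final. Kinase-Glo Plus luminescence was read after 45 min at RT.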
The target of assay [12] is Glucagon-like peptide 1 receptor (Homo sapiens) (UniProt P43220). As to the kind of experiment: qHTS of GLP-1 Receptor Agonists: LOPAC Validation (AID 624148).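 Further: 0% is about no effect; higher luminescence signal means agonism.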 In outline: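 HEK293 cells stably co-expressing a cAMP-responsive luciferase reporter and a hypersensitive GLP-1R were plated 12 h at 37 °C and exposed to compounds for 4-6 hr at 37 °C, 5% CO2. Luminescence was read 12 min after adding detection reagent.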

Assay [13] in a line: qHTS of Nrf2 Activators: LOPAC Validation (AID 624149). Further: 0% is about no effect. Put shortly: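 Following overnight seeding in 5% FBS OPTI-MEM, AREc32_Fluc cells receive compounds for a 24 hr incubation at 37 deg C with 5% CO2. Steady-Glo is added, and after 30 min at RT luminescence is recorded.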
Assay [14] can be described thus: HTS Assay for Allosteric Antagonists of the Human D2 Dopamine Receptor: Hit Validation in HTRF (AID 624455).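 Further: stable D1 dopamine receptor cell line scored for blocking the D1 response; on the % scale 0 is the no-effect control and ±100 the full control effect.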 Put shortly: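 Validation of hits used D1 receptor stably expressed in cells with HTRF detection of response inhibition; origin screen measured calcium flux following EC80 dopamine in a force-coupled, inducible Hek293 Trex D2 cell line.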
In assay [15] the target is Tyrosine-protein kinase Yes (Homo sapiens) (UniProt P07947). Kind of assay: qHTS for small molecule inhibitors of Yes1 kinase: Primary Screen (AID 686947). Further: potency means the concentration at half of the fitted maximal effect; nearly all actives have a fitted effect of over 60% in size. In outline: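 In this qHTS format, inhibition is expressed relative to DMSO controls with enzyme (maximum) and without enzyme (minimum). The 60 min room-temperature reaction uses 0.1 mM ATP, with ADP detected by luminescence.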

Assay [16] is described as follows: qHTS for small molecule inhibitors of Yes1 kinase: Counter Assay (AID 686950).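 Further: no kinase present so only ADP-Glo detection of a fixed ADP amount is tested; luminescence from ADP-Glo reporting ADP in a fixed ATP and ADP mixture; series mostly up to about 77 µM; 0% = DMSO wells with ATP plus ADP and -100% = ATP-only wells without ADP.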 Put shortly:
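Measuring interference with ADP-Glo, the assay ran 60 min at room temperature on an ATP/ADP mix lacking enzyme. Values were normalized to ATP-plus-ADP (maximum) and ATP-only (minimum) DMSO controls.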

The target in assay [17] is Arylsulfatase A (Homo sapiens) (UniProt P15289). As to the kind of experiment: qHTS screen for enhancers of Arylsulfatase A (ASA1): LOPAC Validation Assay (AID 720538). Further: potency means the concentration at half of the fitted maximal effect. Put shortly: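 First, ASA-I179S fibroblasts from an MLD patient adhered for 6 hrs. Next, compounds were added for 48h. Then pNCS substrate (0.5mM final) with lysis buffer reacted 14h at room temperature before NaOH stop and fluorescence measurement.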

Assay [18] can be described thus: qHTS for compounds that reverse cellular toxicity of Amyloid beta (A-beta) peptide in yeast: LOPAC Validation Assay (AID 720559).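 Further: plate controls were DMSO for no effect and equimolar ferric chloride plus clioquinol rescue for full effect.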 Put shortly:
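Activity is expressed relative to DMSO and an equimolar ferric chloride/clioquinol mix. Compounds were pinned into medium with A-beta-expressing yeast, grown 48 hr at 30 C, then read by absorbance at 600 nm.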

Assay [19] can be described thus: qHTS for Activators of Parkin Expression: LOPAC Validation Assay (FLuc Reporter) (AID 720573; further: potency means the concentration at half of the fitted maximal effect). In outline: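 A neuronal cell line harbouring FLuc and NLuc reporters behind the Parkin promoter was exposed to compounds for 24 h. Firefly luciferase signal, measured after 10 min with detection reagent, was scaled to DMSO and positive-control wells.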
Assay [20] has as its target Hexokinase-4 (Homo sapiens) + Glucokinase regulatory protein (Homo sapiens) (UniProt P35557+Q14397). Kind of assay: qHTS assay for inhibitors of recombinant human GCK-GKRP interaction: Diaphorase-coupled assay (AID 743205). In outline: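 Inhibitors of the GCK–GKRP complex relieve GKRP suppression of GCK, detected through a G6PDH–diaphorase cascade reducing resazurin. Human GST-GCK and FLAG-GKRP are used at 10 nM with 5 mM glucose and 0.4 mM ATP.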

Unmarked numbers belong to inactive results. Records with an inconclusive call do not appear. The source made the active and inactive calls. Unless noted, the call rests on the fitted dose curve; in most records, active means well fitted curve in the direction sought with a large enough effect; inconclusive means small, poorly fitted or top-dose-only effect, or another doubt; inactive means no such curve, though single readings can be large; an effect the other way counts as inactive or inconclusive.

Sequence of D(1A) dopamine receptor (Homo sapiens) (P21728 whole entry, looked up): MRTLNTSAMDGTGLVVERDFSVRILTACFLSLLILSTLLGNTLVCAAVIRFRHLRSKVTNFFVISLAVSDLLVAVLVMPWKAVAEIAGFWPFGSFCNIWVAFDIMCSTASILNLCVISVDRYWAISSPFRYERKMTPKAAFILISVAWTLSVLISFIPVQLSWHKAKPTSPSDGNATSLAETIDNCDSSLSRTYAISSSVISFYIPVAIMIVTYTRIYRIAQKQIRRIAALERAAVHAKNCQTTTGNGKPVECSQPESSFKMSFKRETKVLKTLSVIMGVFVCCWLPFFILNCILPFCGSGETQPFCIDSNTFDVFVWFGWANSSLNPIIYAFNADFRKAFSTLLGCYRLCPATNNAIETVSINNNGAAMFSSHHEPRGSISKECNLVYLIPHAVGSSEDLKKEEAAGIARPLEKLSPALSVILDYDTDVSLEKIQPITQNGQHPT
Sequence of Hexokinase-4 (Homo sapiens) + Glucokinase regulatory protein (Homo sapiens) (P35557 whole entry, looked up): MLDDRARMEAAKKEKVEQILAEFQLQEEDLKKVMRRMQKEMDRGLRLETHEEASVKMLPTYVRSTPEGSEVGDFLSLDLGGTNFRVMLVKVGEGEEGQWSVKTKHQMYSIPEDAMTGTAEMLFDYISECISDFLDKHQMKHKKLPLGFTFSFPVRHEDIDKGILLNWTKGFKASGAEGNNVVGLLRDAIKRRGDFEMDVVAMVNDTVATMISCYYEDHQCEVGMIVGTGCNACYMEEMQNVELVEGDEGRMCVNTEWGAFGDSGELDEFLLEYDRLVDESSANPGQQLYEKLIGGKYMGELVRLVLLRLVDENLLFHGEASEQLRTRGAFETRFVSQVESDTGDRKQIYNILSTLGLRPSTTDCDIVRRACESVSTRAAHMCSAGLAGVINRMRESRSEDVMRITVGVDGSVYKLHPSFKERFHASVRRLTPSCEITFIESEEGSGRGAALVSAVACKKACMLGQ
Sequence of Hexokinase-4 (Homo sapiens) + Glucokinase regulatory protein (Homo sapiens) (Q14397 whole entry, looked up): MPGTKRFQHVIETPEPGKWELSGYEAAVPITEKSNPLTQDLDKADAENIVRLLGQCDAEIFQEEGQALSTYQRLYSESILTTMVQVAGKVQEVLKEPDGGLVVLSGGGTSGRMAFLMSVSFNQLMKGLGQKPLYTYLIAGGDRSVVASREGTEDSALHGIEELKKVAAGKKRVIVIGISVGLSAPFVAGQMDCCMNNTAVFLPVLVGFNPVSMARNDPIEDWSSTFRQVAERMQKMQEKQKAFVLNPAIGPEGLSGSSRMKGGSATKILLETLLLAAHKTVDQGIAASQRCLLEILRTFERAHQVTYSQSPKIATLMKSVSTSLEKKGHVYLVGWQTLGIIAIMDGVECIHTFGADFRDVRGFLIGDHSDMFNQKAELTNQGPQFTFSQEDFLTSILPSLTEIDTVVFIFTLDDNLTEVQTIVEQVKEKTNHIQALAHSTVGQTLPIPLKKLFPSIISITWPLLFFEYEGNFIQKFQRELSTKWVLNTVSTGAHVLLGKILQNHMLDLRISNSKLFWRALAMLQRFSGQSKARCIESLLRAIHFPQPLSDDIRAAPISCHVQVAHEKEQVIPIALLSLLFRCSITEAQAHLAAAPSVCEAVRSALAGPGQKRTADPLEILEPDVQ
Sequence of Voltage-gated inwardly rectifying potassium channel KCNH2 (Homo sapiens) (Q12809 whole entry, looked up): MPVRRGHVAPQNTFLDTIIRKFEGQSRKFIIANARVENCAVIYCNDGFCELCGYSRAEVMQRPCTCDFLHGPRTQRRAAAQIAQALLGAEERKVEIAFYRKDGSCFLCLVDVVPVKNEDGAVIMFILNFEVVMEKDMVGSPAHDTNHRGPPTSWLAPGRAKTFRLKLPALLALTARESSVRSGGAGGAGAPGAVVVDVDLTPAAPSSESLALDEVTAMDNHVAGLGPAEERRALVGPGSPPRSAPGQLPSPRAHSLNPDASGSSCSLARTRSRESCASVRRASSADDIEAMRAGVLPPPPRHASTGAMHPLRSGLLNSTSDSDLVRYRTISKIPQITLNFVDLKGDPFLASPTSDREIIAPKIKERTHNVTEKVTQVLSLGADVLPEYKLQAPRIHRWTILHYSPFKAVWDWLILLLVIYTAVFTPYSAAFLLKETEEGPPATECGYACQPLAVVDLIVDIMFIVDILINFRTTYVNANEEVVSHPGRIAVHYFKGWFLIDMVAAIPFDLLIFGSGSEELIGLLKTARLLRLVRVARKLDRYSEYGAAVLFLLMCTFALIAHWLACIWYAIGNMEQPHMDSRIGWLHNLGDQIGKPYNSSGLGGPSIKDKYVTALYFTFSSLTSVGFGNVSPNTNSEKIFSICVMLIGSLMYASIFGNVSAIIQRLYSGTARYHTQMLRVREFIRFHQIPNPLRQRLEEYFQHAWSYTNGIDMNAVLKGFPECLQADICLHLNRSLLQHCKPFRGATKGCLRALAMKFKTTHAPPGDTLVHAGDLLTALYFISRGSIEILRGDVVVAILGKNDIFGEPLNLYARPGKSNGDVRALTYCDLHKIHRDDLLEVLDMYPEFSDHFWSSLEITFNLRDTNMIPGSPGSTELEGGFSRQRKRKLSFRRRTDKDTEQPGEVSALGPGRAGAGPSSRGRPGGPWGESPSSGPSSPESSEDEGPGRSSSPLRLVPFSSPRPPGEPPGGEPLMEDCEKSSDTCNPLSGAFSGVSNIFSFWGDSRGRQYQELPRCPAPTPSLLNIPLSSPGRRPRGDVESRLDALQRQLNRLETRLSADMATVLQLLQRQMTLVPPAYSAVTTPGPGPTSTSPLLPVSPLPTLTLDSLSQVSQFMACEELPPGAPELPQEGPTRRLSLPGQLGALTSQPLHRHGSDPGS
Sequence of Tyrosine-protein kinase Yes (Homo sapiens) (P07947 whole entry, looked up): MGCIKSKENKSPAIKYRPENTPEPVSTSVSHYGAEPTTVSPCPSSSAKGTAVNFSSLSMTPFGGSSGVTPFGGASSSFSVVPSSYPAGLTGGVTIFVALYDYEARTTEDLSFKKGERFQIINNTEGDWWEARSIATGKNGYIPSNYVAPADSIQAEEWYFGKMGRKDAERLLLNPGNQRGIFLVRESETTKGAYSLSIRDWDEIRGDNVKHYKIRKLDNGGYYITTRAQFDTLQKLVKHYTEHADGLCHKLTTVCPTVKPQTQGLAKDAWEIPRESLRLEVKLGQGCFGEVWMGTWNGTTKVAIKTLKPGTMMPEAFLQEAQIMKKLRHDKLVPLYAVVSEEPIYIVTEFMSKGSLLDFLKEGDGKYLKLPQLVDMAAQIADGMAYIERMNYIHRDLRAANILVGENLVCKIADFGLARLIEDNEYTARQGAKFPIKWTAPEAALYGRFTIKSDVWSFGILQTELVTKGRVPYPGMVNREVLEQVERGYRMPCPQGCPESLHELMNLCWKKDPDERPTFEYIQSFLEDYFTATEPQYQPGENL
Sequence of Arylsulfatase A (Homo sapiens) (P15289 whole entry, looked up): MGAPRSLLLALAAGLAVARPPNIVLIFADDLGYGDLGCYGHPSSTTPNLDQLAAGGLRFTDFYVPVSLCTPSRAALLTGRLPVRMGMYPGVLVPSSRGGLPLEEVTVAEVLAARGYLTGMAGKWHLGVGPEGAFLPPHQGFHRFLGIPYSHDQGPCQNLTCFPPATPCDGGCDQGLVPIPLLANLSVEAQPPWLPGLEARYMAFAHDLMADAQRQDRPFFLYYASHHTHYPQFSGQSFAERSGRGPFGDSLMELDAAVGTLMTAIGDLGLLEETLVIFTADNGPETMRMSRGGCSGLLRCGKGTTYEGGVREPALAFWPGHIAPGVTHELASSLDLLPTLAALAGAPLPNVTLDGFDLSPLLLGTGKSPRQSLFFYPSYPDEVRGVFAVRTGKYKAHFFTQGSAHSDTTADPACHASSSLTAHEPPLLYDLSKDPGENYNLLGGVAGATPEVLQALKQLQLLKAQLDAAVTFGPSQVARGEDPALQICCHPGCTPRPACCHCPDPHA
Sequence of Galactokinase (Homo sapiens) (P51570 whole entry, looked up): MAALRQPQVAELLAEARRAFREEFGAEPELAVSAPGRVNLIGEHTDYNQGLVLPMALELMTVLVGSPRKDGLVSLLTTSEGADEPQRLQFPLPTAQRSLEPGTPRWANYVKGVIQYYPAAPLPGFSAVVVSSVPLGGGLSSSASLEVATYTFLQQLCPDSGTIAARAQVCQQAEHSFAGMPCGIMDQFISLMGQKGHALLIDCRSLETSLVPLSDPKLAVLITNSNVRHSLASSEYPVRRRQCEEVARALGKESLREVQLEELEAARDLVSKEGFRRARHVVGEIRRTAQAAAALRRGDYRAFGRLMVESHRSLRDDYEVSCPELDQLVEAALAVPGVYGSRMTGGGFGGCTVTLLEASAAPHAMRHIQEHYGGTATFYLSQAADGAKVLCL
Sequence of Glutaminase kidney isoform, mitochondrial (Homo sapiens) (O94925 whole entry, looked up, canonical isoform): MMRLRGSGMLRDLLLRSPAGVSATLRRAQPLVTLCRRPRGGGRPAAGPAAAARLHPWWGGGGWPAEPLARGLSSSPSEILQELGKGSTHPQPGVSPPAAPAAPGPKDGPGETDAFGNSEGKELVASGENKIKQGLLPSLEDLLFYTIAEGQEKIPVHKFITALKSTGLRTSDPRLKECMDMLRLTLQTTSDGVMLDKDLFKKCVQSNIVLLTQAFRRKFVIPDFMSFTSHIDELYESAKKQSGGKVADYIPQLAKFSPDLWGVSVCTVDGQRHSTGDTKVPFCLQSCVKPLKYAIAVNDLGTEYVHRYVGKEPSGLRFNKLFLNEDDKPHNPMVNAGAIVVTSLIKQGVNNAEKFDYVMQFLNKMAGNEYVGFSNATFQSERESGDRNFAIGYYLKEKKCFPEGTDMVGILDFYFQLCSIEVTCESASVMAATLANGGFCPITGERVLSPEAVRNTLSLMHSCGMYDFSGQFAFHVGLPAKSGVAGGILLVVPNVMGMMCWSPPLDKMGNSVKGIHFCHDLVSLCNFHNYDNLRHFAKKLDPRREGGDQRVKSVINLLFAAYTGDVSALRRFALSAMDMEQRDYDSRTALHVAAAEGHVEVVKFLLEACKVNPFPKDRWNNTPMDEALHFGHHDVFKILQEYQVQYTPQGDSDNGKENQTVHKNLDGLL
Sequence of Peptidyl-prolyl cis-trans isomerase NIMA-interacting 1 (Homo sapiens) (Q13526 whole entry, looked up): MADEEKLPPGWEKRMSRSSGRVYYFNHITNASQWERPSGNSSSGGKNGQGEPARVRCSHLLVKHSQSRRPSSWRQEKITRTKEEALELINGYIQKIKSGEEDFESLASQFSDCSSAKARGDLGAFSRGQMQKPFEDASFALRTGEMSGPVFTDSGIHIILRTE

On to `O=Nc1c(-c2c(O)[nH]c3ccccc23)[nH]c2ccccc12`, for which the molecule was called inactive in assay [1], in [2], in [4], in assay [5], in assay [6] and in assay [11]. The result in assay [12], in assay [13], in [14], in assay [16], in [18] and in assay [20] was inactive. In assay [3], the activation was -6%. The Potency entry in assay [7], in assay [8] and in assay [9] was “inactive” in each case. Moreover, the Potency was 11.2 µM (active) in assay [10], 0.772 µM (active) in [15], 10.7 µM (active) in assay [17] and 10.3 µM (active) in assay [19].
